# KKLEB tox = cytotoxicity in KKLEB CF airway cells, primary screen, cytotoxicity control for CF NF-kB inhibitor project, cell-based, uHTS, fluorescence assay plates; KKLEB CF airway cells viability, ATPlite luminescence, overnight; hits give low values; cells stimulated with P. aeruginosa culture filtrate; activity change (cytotoxicity), % at 5 µM; hit rate 0.36% among 360,000;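 active = corrected activity change at or below -50% at 5 µM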
# HSP90 refold inh = HSP90 inhibitors, primary screen, cell lysate, luminescence | Rabbit reticulocyte lysate, luciferase refolding luminescence, 3 h | inhibition, % at 5.6 µM | hit rate 0.91% among 290,000;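 active = inhibition above the screen-wide mean plus 3 SD, computed separately per campaign, cut at about 16% in these data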;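 also: 0% = DMSO wells and 100% = 60 µM geldanamycin wells; inhibitors lower the luminescence because luciferase stays unfolded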
# Mdm2 MdmX PPI = inhibitors of human Mdm2-MdmX association, primary screen, cell-based, luminescence, split luciferase, SaOS-2, uHTS; hit rate 3% among 330,000; SaOS-2 split-luciferase Mdm2/MdmX complementation; inhibition, % at 8 µM; Protein Mdm4 (Homo sapiens) + E3 ubiquitin-protein ligase Mdm2 (Homo sapiens), …;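 active = inhibition of at least 50% at 8 µM in the primary screen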
# Target sequence (O15151 whole entry, looked up): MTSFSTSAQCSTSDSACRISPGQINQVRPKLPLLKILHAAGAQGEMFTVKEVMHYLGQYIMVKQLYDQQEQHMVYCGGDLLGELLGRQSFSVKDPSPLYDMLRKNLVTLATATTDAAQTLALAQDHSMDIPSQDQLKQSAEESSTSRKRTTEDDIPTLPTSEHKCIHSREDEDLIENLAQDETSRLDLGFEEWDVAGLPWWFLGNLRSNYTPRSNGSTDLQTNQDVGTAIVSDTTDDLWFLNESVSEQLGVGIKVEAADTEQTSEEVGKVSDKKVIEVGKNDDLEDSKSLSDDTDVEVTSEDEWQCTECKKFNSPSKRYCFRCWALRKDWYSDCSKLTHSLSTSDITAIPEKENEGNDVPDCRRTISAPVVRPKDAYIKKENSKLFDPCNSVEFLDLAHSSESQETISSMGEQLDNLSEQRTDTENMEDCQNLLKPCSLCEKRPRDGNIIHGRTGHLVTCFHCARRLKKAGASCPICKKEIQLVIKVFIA
# Target sequence (Q00987 whole entry, looked up): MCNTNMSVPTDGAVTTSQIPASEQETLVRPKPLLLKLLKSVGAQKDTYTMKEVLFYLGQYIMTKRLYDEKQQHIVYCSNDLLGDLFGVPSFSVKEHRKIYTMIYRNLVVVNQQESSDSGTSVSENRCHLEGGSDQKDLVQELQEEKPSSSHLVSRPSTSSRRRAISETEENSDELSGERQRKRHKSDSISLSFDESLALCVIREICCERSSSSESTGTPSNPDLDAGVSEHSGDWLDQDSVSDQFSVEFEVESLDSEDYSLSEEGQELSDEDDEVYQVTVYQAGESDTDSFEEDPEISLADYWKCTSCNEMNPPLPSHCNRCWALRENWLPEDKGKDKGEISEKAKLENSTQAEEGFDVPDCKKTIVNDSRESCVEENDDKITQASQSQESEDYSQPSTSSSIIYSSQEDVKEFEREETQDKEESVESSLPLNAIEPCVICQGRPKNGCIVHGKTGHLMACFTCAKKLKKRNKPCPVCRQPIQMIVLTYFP
# LGR2 antag = inhibitors of bursicon-induced LGR2 CRE-luciferase signal, primary screen, cell-based, HEK293, CRE-luciferase reporter, bursicon stimulation. bursicon-stimulated, 4 h. inhibition, % at 9.99 µM. Drosophila bursicon receptor LGR2 (rickets). hit rate 0.35% among 380,000;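 active = drop in luminescence signal, shown as inhibition above about 50% in the replicate tests, limit read from the data, passing the limit was not always enough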;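 also: agonist challenge used bursicon conditioned medium at about half maximal strength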
# Peg3 prom inh = Peg3 promoter-driven luciferase inhibitors, primary screen, cell-based, HeLa, luciferase luminescence; inhibition, % at 20 µM; HeLa PEG-Prom luciferase reporter, overnight; hit rate 1.7% among 360,000; AID 588405, 2011;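 active = inhibition of at least 50% at 20 µM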
# CF NFkB block = inhibitors of PAF-induced NF-kB signaling, primary screen, cell-based, GFP fluorescence, uHTS | inhibition, % at 5 µM | hit rate 0.86% among 360,000 | KKLEB NF-kB-GFP reporter, GFP fluorescence overnight | AID 588850, 2011;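 active = at least 50% inhibition at 5 µM, scaled per plate between neutral and stimulator controls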;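 also: PAF is a Pseudomonas aeruginosa culture filtrate used as stimulus; plate controls were PAF-stimulated DMSO wells for no effect and unstimulated DMSO wells for full effect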
# Mdm2 MdmX conf = Mdm2-MdmX complex disruptors, retested hits, confirmation, luminescence, single concentration; inhibition, % at 8 µM; AID 489028, 2010; hit rate 55% among 10,000; Mdm2-MdmX binding, luminescent assay; shares compounds with Mdm2 MdmX PPI; in the data active = inhibition above about 40%
# Full FLuc ctr = full-length luciferase signal inhibition, confirmation, counter-screen for Mdm2/MdmX interaction inhibitor project, cell-based, single concentration, SaOS-2. AID 504607, 2011. shares compounds with Mdm2 MdmX PPI. hit rate 77% among 6,200. SaOS-2 full-length luciferase counterscreen, luminescence. inhibition, % at 8 µM;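 active = mean inhibition at 8 µM reaching about 37%, which flags the compound as non-specific, limit read from the data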;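 also: p53-null SaOS-2 cells with luciferase driven by a doxycycline-inducible promoter; compound on cells about two nights before reading with doxycycline added after day one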
# * hit, by the source's call; . = no result given. Sampled rows, rich in hits. Any-hit rate of the full collection: about 3.6%.
SMILES,KKLEB tox,HSP90 refold inh,Mdm2 MdmX PPI,LGR2 antag,Peg3 prom inh,CF NFkB block,Mdm2 MdmX conf,others
COc1cccc(CNc2ncc(C(=O)Nc3cc(OC)c(OC)c(OC)c3)c(C)n2)c1,-7,2,55*,-11,23,-4,57*,Full FLuc ctr=48*
CCOc1ccccc1NC(=O)CN(c1ccc(OC)cc1)S(=O)(=O)c1c(C)noc1C,-22,1,58*,.,31,32,56*,Full FLuc ctr=60*
CSc1ccc(/C=N/n2c(C3CCCCC3)n[nH]c2=S)cc1,16,-2,36,-6,4,0,.,
CCOC(=O)C1=C(c2ccccc2)NC(N)=NC1c1ccc(OCc2ccc(Cl)cc2)c(OC)c1 (stereo not drawn),3,8,100*,5,110*,3,60*,Full FLuc ctr=94*
CCOc1ccc(OCC)c(NC(=O)CN2CCN(c3cccc(C)c3)C(C)C2)c1 (stereo not drawn),-2,-2,53*,20,40,10,64*,Full FLuc ctr=46*
O=c1cc(-c2ccc(O)c(O)c2)oc2ccc3ccccc3c12,-32,.,55*,-29,20,-92,74*,Full FLuc ctr=131*
CC(=O)Nc1cccc(NC(=O)CSc2nc(C3CC3)nc3ccccc23)c1,-21,-2,72*,-12,42,13,58*,Full FLuc ctr=44*
C[C@@H]1CN([C@@H](C)CO)C(=O)c2cc(NC(=O)CCCN(C)C)ccc2O[C@@H]1CN(C)Cc1ccc2c(c1)OCO2,.,.,.,-12,.,.,.,
CNC[C@@H]1Oc2ccc(NS(=O)(=O)c3ccc(Cl)cc3)cc2CC(=O)N([C@H](C)CO)C[C@H]1C,.,.,.,20,.,.,.,
CC[C@]12c3[nH]c4ccc(Cl)cc4c3CCN1C(=O)[C@@H](CC(=O)NC/C=C(\C)CCC=C(C)C)C[C@@H]2C(=O)N1CCN(C(=O)c2ccco2)CC1,-25,.,66*,18,48,33,-11,
C[C@H](CO)N1C[C@H](C)[C@@H](CN(C)C(=O)Nc2ccc(C(F)(F)F)cc2)Oc2ccc(NC(=O)Nc3ccc(C(F)(F)F)cc3)cc2C1=O,2,.,65*,1,25,10,-21,
CO[C@H]1CC[C@H]2CCOc3ccc(C#N)cc3C(=O)N(C)C[C@@H](C)C(=O)N(C)C[C@@H]1O2,.,.,.,13,.,.,.,
CCN(CC)c1ccc2c(cc1=O)[C@@H](NC)CCc1cc(OC)c(OC)c(OC)c1-2,-9,0,69*,-1,-2,42,61*,Full FLuc ctr=90*
COc1ccc(NS(=O)(=O)c2cc(C(=O)O)ccc2C)cc1,-3,0,25,18,11,0,.,
COc1ccc2c(C)cc(SCC(=O)NC3CCCCC3)nc2c1,9,.,22,.,30,18,.,
COc1ccc2c3c([nH]c2c1)[C@@H](CO)N(C(=O)c1cccnc1)CC31CCN(C(=O)Nc2cccc(F)c2)CC1,.,.,.,3,.,.,.,
C[C@@H](c1ccccc1)N1C[C@H]2CCCN2c2cc(Br)ccc2S1(=O)=O,-10,.,54*,-4,27,20,42*,Full FLuc ctr=41*
CC(C)c1ccc(C2C3=C(CC(C)(C)CC3=O)NC3=C2C(=O)c2ccccc23)cc1 (stereo not drawn),-12,0,73*,36,21,-2,26,
O=c1[nH]c(Nc2nc3ccccc3o2)nc2c1CCCC2,21,1,100*,-5,58*,-22,75*,Full FLuc ctr=79*
COc1ccc(OC)c(-c2cc(-c3cccnc3)nc(N)c2C#N)c1,-9,-7,63*,10,15,-8,62*,Full FLuc ctr=76*
Cc1cccc(NC(=S)N(CCCN2CCCC2)Cc2cccn2Cc2ccc(Cl)cc2)c1,-8,3,54*,-1,26,10,37,Full FLuc ctr=23
COc1ccc(/C=N/Nc2cc(N3CCCC3)nc(N3CCCC3)n2)cc1,-34,-1,77*,7,45,19,20,
N/C(Cc1ccc([N+](=O)[O-])cc1)=N\OC(=O)C(c1ccccc1)c1ccccc1,11,4,70*,.,25,-1,50*,Full FLuc ctr=79*
COc1ccc(Cn2c(=O)[nH]c3cc(C(=O)NCc4ccc5c(c4)OCO5)ccc3c2=O)cc1,-5,0,65*,.,32,-10,29,
Cc1noc(C)c1S(=O)(=O)N(C)C[C@@H]1OCCCC[C@H](C)Oc2ccc(NC(=O)NC3CCCCC3)cc2C(=O)N([C@H](C)CO)C[C@H]1C,.,.,.,-7,.,.,.,
SMILES,KKLEB tox,HSP90 refold inh,Mdm2 MdmX PPI,LGR2 antag,Peg3 prom inh,CF NFkB block,Mdm2 MdmX conf,others
Cc1nc(SCc2nc3cc(Cl)c(F)cc3[nH]2)c2oc3ccccc3c2n1,-41,.,92*,18,39,44,42*,Full FLuc ctr=32
CC(C)NC[C@H]1[C@@H](c2ccc(C3=CCCCC3)cc2)[C@@H](CO)N1C(=O)NC(C)C,.,.,.,0,.,.,.,
COC(=O)c1cc(Cl)c(NC(=O)/C=C/c2ccc(Cl)cc2)cc1OC,3,-1,58*,10,28,-7,-32,
CCCNC(=O)[C@@H]1[C@@H](CO)[C@@H]2Cn3c(ccc(-c4cccc(F)c4)c3=O)[C@@H]2N1C(C)=O,.,.,.,-3,.,.,.,
COc1ccc2[nH]c(=O)c(CN(CC3CCCO3)C(=S)Nc3ccccc3)cc2c1 (stereo not drawn),8,-2,12,.,28,-4,.,
CC(=O)NNC(=O)CCn1c2c(c3ccccc31)CCCC2,-8,-1,0,-4,2,25,.,
CC1(C)Cc2c(c(N3CCOCC3)nc3sc4c(NCc5ccco5)nnnc4c23)CS1,-37,4,36,.,19,31,.,
Cc1ccc(S(=O)(=O)N(C)C[C@@H]2OCCCC[C@H](C)Oc3ccc(NC(=O)NC4CCCCC4)cc3C(=O)N([C@H](C)CO)C[C@H]2C)cc1,.,.,.,5,.,.,.,
CO[C@@H]1CN(C)C(=O)c2cc(NC(=O)c3cnccn3)ccc2OC[C@H](C)N(CCc2ccccc2)C[C@H]1C,.,.,.,-4,.,.,.,
Cc1ccc(S(=O)(=O)N(C)C[C@@H]2Oc3ccc(NC(=O)CCC(F)(F)F)cc3CC(=O)N([C@H](C)CO)C[C@@H]2C)cc1,.,.,.,-2,.,.,.,
Cc1ccc2c(c1)C(=O)C(=O)N2CC(=O)OC(C)C,-12,-4,17,.,17,12,.,
CC(=O)c1cccc(Nc2ncnc3ccc(Br)cc23)c1,-11,2,67*,-3,23,46,47*,Full FLuc ctr=38*
O=c1c2cc(N3CCOCC3)ccc2[nH]c(=S)n1CCCN1CCN(c2ccccc2F)CC1,.,5,58*,.,.,.,32,
Cc1ccc(-n2nc3c(=O)n(CC(=O)NC(C)CCc4ccccc4)nc(C)c3c2C)cc1 (stereo not drawn),6,0,50*,.,34,-21,9,
CCN1/C(=C/c2ccc3ccccc3[n+]2CC)C=Cc2ccccc21,-7,-1,89*,.,87*,-42,81*,Full FLuc ctr=21
C[C@@H]1CCCCO[C@H](CN(C)S(C)(=O)=O)[C@H](C)CN([C@@H](C)CO)C(=O)c2cc(NS(=O)(=O)c3ccc(F)cc3)ccc2O1,.,.,.,-1,.,.,.,
